Sampled rows, rich in hits. Any-hit rate of the full collection: about 7.5%.
Rab9 prom act – activators of Rab9 promoter. Potency, µM (doses to about 9.22 µM), inactives show at the top dose activation, negative = inhibition, usual class: activators. 320,000 tested, 2.8% active. Huh7 Rab9 promoter-luciferase reporter, luminescence, 24 h; further: % of control where 0% means no effect; nearly all actives have a fitted effect of over 60% in size
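Huh7 cells stably carrying a Rab9 promoter-luciferase reporter, 1500 cells per well in OP-MEM I with 10% FBS, treated with compound 24 hours at 37C. Luciferase activity read by luminescence after 10 minutes with Amplite reagent.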
ELG1 genotox – genotoxicity induction in ELG1-luciferase HEK293T cells. HEK293T ELG1-luciferase reporter, luminescence, 16 h. Potency, µM (highest dose often 46 µM), for inactives: at the top dose activity change, positive = activation, actives largely listed as activators. 330,000 tested, 1.3% active. AID 504466; further: % of control where 0% means no effect; nearly all actives have a fitted effect of over 60% in size
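DMSO vehicle served as control against compound-treated ELG1-luciferase HEK293T cells; exposure lasted 16 hr at 37 °C and 5% CO2, followed by ONE-Glo luminescence detection after 30 min.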
NPC1 promoter act – activates the NPC1 promoter | Huh7 NPC1 promoter luciferase reporter, 24 h | Potency, µM (titrated, usually from 9.22 µM), inactives show at the top dose activation, usual class: activators | 320,000 tested, 2.4% active; further: % of control where 0% means no effect; nearly all actives have a fitted effect of over 60% in size
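Quantitative HTS used a cell-based reporter: Huh7 cells stably bearing the NPC1 promoter upstream of luciferase were treated with compounds for 24 h, and promoter activation was read as luminescence.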
Luc counter – counter-screen: inhibitors of Kinase-Glo firefly luciferase | Q27757 | Kinase-Glo luciferase, ATP luminescence, 8 min | Potency, µM (titrated, usually from 38.3 µM), for the others: at the highest dose activity change, negative = inhibition, hits mostly inhibitors | 200,000 tested, 0.28% active | AID 1379; further: on the % scale 0 is the no-effect control and ±100 the full control effect; nearly all actives have a fitted effect of over 60% in size
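Luminescence was the read-out, taken after 8-minute incubation at ambient temperature. Luciferase turned over luciferin with 10 uM ATP in imidazole pH 7.2 buffer containing KCl, MgCl2, Tween 20 and BSA.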
SMN2 splice enh – enhancers of SMN2 splice variant expression | HEK293 SMN2-luciferase splicing reporter, luminescence, 30-36 h | Potency, µM (titrated, usually from 46.1 µM), for the others: top-dose activity change, positive = activation, most hits filed as activators | 210,000 tested, 2.8% active; further: % of control where 0% means no effect; nearly all actives have a fitted effect of over 55% in size
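HEK293 cells carry an SMN2 […]–luciferase reporter in which exon 7 inclusion puts luciferase in frame. Cells were plated 10-12 h before compound addition, then incubated 30-36 h at 37C. ONE-Glo luminescence was read; sodium butyrate at 4.5 mM final served as control.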
FLuc modulator – counter-screen for miR-21 project: firefly luciferase inhibitors or activators; P08659; purified FLuc, Km substrates, luminescence inhibition; Potency, µM (highest dose often 57.5 µM), for the others: at the highest dose activity change, negative = inhibition, actives largely listed as inhibitors; 360,000 tested, 6.9% active; AID 588342;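 further: plate controls were vehicle for no effect and reference inhibitor for full effect; nearly all actives have a fitted effect of over 55% in size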
Target sequence (P08659 whole entry, looked up): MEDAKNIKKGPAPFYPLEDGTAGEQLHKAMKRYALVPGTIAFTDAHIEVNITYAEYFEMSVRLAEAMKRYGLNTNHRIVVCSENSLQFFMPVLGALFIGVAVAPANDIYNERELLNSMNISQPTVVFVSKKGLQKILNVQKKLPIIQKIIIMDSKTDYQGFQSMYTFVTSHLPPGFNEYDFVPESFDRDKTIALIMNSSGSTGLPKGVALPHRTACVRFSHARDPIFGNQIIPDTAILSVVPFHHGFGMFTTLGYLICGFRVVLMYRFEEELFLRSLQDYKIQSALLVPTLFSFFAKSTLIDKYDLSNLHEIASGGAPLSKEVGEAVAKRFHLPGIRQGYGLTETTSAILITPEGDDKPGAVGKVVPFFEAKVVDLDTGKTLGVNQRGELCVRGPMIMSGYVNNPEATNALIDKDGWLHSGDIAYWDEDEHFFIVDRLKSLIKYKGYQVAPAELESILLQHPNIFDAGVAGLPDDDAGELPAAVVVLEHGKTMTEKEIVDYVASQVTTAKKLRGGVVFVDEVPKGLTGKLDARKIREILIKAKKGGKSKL
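Purified P. pyralis luciferase, 10 nM final, with Km-level 10 uM D-luciferin and 10 uM ATP in 50 mM Tris acetate pH 7.5, 10 mM Mg acetate, 0.01% Tween-20, 0.05% BSA; 6-point qHTS titration about 60 µM downward; luminescence read.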
* marks the source's active call; other numbers are inactive results; u = inconclusive; x = not tested or not shown; [ ] = remark or other dose. The call rests on the fitted dose curve; in most records, active means well fitted curve in the direction sought with a large enough effect; inconclusive means small, poorly fitted or top-dose-only effect, or another doubt; inactive means no such curve, though single readings can be large; an effect the other way counts as inactive or inconclusive. Potency means the concentration at half of the fitted maximal effect.

SMILES | Rab9 prom act | ELG1 genotox | NPC1 promoter act | Luc counter | SMN2 splice enh | FLuc modulator
CCCn1c(=S)[nH]c2sc3c(c2c1=O)CCCC3 | 2% | -16% | 0% | x | x | 15µM*
Cc1c(C)n(C)c2ccc(C(=O)NCCCN3CCCC3)cc12 | -9% | 6% | -1% | x | x | 0%
O=c1cc(-c2ccc(F)cc2)[nH][nH]1 | -2% | -2% | -4% | 0% | 19% | 0%
COc1ccc(-c2cn3cc(C)ccc3n2)cc1OC | 0.63µM* | 1µM* | 1µM* | u | 4µM* | 0.85µM*
O=[N+]([O-])c1ccc2nc(-c3ccccc3)n(OCc3ccc(Cl)cc3)c2c1 | 5% | 0% | 2% | 0% | -22% | u
CCOC(=O)c1c(C)c(C(=O)Nc2ccc3c(c2)OCCO3)c(C)n1C | 19% | 8% | 10% | 0% | u | u
CC(C)(C)OC(=O)N1CCC[C@H]1C(=O)NCc1ccc(Cl)cc1Cl | 1% | 0% | -2% | 5% | 0% | 7%
O=C(O)c1ccccc1-c1nc2ccccc2[nH]1 | u | 8% | 18% | -19% | 13% | 13µM*
COc1cc(/C=N/NC(=O)c2ccoc2C)ccc1O | 16% | 12% | 9% | -16% | u | 13µM*
COc1ccc(-c2cc(-c3cccs3)c(C#N)c(SCC(=O)NCc3ccco3)n2)cc1 | -13% | u | -20% | -7% | 13% | 12µM*
CCOc1ccc(C2C(=O)N(C3CCCCCC3)CC(=O)N2CCc2ccc(Cl)cc2)cc1OC (stereo not given) | x | x | x | x | x | -4%
CC(=O)C1(C)CC2=C(CCCC2(C)C)CC1C (stereo not given) | x | x | x | x | -2% | x
Cc1ccnc2nc(C(=O)Nc3nc4ccccc4s3)nn12 | 2.8µM* | u | 1µM* | x | x | 11µM*
Cc1cc(=O)[nH]c(SCCOc2ccc(OC(C)C)cc2)n1 | u | 5.2µM* | u | -20% | u | 15µM*
O=C(O)c1ccccc1C(=O)Nc1ccc(Br)c(C(F)(F)F)c1 | 0% | 1% | -4% | x | x | 19µM*
Cc1ccc(C(=O)Cc2cc3ccccc3oc2=O)c(C)c1 | 0.79µM* | u | 1.4µM* | x | x | 3µM*
Cc1ccccc1CN1C(=O)c2ccccc2S(=O)c2ccc(C(=O)NCc3ccco3)cc21 (stereo not given) | x | x | x | x | 11% | 2%
O=C1c2ccccc2S(=O)(=O)N1CC1CC(c2ccccc2Cl)=NO1 (stereo not given) | 3.2µM* | 12µM* | 3.2µM* | 4% | 4µM* | 2.7µM*
COc1ccc2occ(CC(=O)Nc3ccc(S(=O)(=O)Nc4nc(C)cc(C)n4)cc3)c2c1 | x | x | x | x | 0% | u
O=C(Nc1nc2ccccc2c(=O)s1)c1ccc(F)cc1Cl | 0% | 0% | 8% | x | x | 3.8µM*
Cc1ccc(S(=O)(=O)NC2c3cccc4cccc(c34)C2Sc2nc(C)cc(C)n2)cc1 (stereo not given) | 2% | -6% | -10% | 2% | -7% | 5%
O=C(/C(=C/O)N=Nc1ccccc1Cl)c1ccccc1 | -4% | -4% | 1% | -1% | -27% | 21µM*
C=CCN1C(=O)C(CC(=O)Nc2ccc(OCCC)cc2)N(CCCN2CCN(Cc3ccccc3)CC2)C1=S (stereo not given) | -6% | 14% | -6% | 4% | -16% | 4%
CCn1nc([N+](=O)[O-])c2c(-c3nc4ccccc4o3)c(N)n(CCCOC)c2c1=O | -11% | u | -3% | 1% | 17% | 7%
c1ccc(CSc2ccc(-c3ccccn3)nn2)cc1 | 2.2µM* | 2.3µM* | 0.79µM* | -4% | 0.79µM* | 4.8µM*
SMILES | Rab9 prom act | ELG1 genotox | NPC1 promoter act | Luc counter | SMN2 splice enh | FLuc modulator
CCCN(C(=O)Cn1ncc2c1-c1ccccc1OC2)c1cccc(C)c1 | x | x | x | x | -18% | -8%
Cc1nnc(N/N=C/c2ccc(-c3ccc(Br)cc3)o2)n1N | 14% | 3% | -1% | 1% | -23% | u
O=C(Nc1ccc(OC(F)(F)F)cc1)Nc1cccc([N+](=O)[O-])c1 | -30% | 4% | -10% | x | x | 24µM*
Cc1ccc(/C=N/NC(=O)C[n+]2ccccc2)s1 | 2% | 7% | 0% | x | x | -1%
Cc1ccc2nc(CSc3nnc(NC(=O)CC(C)C)s3)cc(=O)n2c1 | x | x | x | x | x | 4%
N#Cc1nc(COc2cccc(Cl)c2)oc1NCCc1ccccc1 | x | x | x | x | -6% | -12%
COc1ccc(NC(=O)CSc2nnnn2C)cc1 | -4% | 0% | -1% | -4% | x | 1%
O=C(Nc1nnc(SCc2ccc(Cl)cc2)s1)c1ccco1 | 3% | 1% | -5% | -3% | -14% | 0%
CN(C)S(=O)(=O)c1cccc(COc2cccnc2[N+](=O)[O-])c1 | -1% | -3% | -30% | x | x | -1%
O=S(=O)(c1ccc(F)cc1)N1CCC(n2cnc3ccccc32)CC1 | -1% | -17% | -1% | x | x | -1%
Nc1c(C(=O)O)sc2nc(-c3ccccc3)c3c(c12)CCCC3 | 1% | 1% | -1% | -2% | -6% | -1%
COCCN(C(=O)CSc1n[nH]c(-c2ccc(OC)cc2)n1)c1c(N)n(Cc2ccccc2)c(=O)[nH]c1=O | -8% | 3% | -1% | x | x | u
COc1ccc(-c2nc3c4ccccc4[nH]c(=O)n3n2)cc1 | x | x | x | 9% | 6% | 8.5µM*
Cc1nn(CC(=O)N2CCN(c3ccccc3)CC2)c(=O)c2cc3cc(F)ccc3n12 | x | x | x | x | 0% | 6%
C=Cc1ccc(Cn2c(C(=O)O)c(CNCc3cc(OC)ccc3OC)c3ccc(C)cc32)cc1 | x | x | x | x | x | 5%
COc1ccc(S(=O)(=O)N2Cc3ccccc3CC2C(=O)Nc2nccs2)cc1OC (stereo not given) | 16% | 5.8µM* | 12% | 3% | 13µM* | u
O=C(CSc1nnc(-c2cccnc2)o1)Nc1ccccc1Br | 9% | 4% | -1% | x | x | 1%
Clc1ccc(OCc2nc3ccccc3n2Cc2ccccc2)c(Cl)c1 | x | x | x | x | 4% | 6µM*
COc1ccc(/C=C/C(=O)Nc2ccccc2)cc1OC | 3.2µM* | u | u | -1% | 13µM* | 13µM*
O=C1NCCN/C1=C\C(=O)c1ccccc1 | u | u | 15% | 0% | 7% | -18%
COc1ccc(NC(=O)Nc2ccc(F)cc2F)cc1 | 2.8µM* | u | 2.2µM* | -6% | 20µM* | 5.4µM*
O=C(O)CSCC(=O)Nc1ccc(-c2nc3ccccc3s2)cc1 | u | u | 29% | x | x | 3µM*
O=C(Nc1ccc2ccccc2c1)c1cccc(F)c1 | 0.71µM* | u | 1.3µM* | x | x | 2.1µM*
